From PubChem BioAssay (NCATS)
Values joined by “and” are separate entries in the source; they are usually repeats but may differ in a detail not shown here. Equal values may be shown once. Inconclusive results are not listed. Active and inactive are the calls of the source. Unless noted, calls come from the whole dose curve; as a rule, active = well fitted curve in the direction sought with a large enough effect; inconclusive = small, poorly fitted or top-dose-only effect, or another doubt; inactive = no such curve, though single readings can be large; an effect the other way counts as inactive or inconclusive.

Experiments:
[1] = qHTS assay for small molecule agonists of the antioxidant response element (ARE) signaling pathway (AID 651741; active = well fitted activation curve with a large enough effect in the signal ratio; the % refers to the signal ratio; note: potency is the fitted concentration of half-maximal effect; for activation: % of control where 0% means no effect)
Procedure, shortened: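 Seeding 2,000 ARE-bla HepG2 cells per well preceded a 5 h incubation at 37 C/5% CO2 and a 16 h compound exposure at 37 C. Beta-lactamase reporter activity was then quantified by fluorescence after 2 h with LiveBLAzer B/G FRET substrate.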

[2] = qHTS assay for small molecule activators of the p53 signaling pathway (AID 651743; active = well fitted activation curve with a large enough effect in the signal ratio, not every such curve was filed as active; the % refers to the signal ratio; note: potency is the fitted concentration of half-maximal effect; for activation: series mostly up to about 92 µM; % of control where 0% means no effect); settings: HCT-116 p53RE-bla, beta-lactamase FRET ratio, 16 h; activation: stronger effect = higher value
Procedure, shortened: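 Screen for p53 pathway agonists uses stably transfected p53RE-bla HCT-116 cells, 4,000 per well, treated 16 h at 37 C with compounds in DMSO.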

[3] = qHTS assay for small molecule activators of the nuclear factor-kappa B (NF-kB) signaling pathway (AID 651749; active = well fitted activation curve with a large enough effect in the signal ratio; the % refers to the signal ratio; note: series mostly up to about 77 µM; % of control where 0% means no effect); settings: NF-kB-bla ME-180 cells, beta-lactamase FRET ratio, 16 h; stronger effect = higher value
Procedure, shortened: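 Stably transfected ME-180 line; NF-kB response element upstream of beta-lactamase. Treatment: compound or DMSO, 16 hr. Detection: fluorescent FRET substrate.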

[4] = qHTS assay for small molecule disruptors of the mitochondrial membrane potential - 1 hr assay (AID 651754; calls by dose curve; note: nearly all actives have a fitted effect of over 35% in size; note: potency is the fitted concentration of half-maximal effect)
Procedure, shortened: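 Steps: seed HepG2 cells and let attach overnight; pin-transfer compound or vehicle; incubate 1 hr at 37C; add Mito-MPS dye for 30 min; read two-channel fluorescence for monomer and aggregate forms.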

[5] = qHTS assay for small molecule disruptors of the mitochondrial membrane potential - 5 hr assay (AID 651755; calls by dose curve; note: nearly all actives have a fitted effect of over 40% in size; note: potency is the fitted concentration of half-maximal effect)
Procedure, shortened: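 HepG2, 2,000 cells/well, overnight attach; cpd or DMSO 5 hr, 37C/5% CO2; Mito-MPS 30 min 37C; fluor 490/535 + 540/590 nm.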

[6] = biological target: Tumor necrosis factor (Homo sapiens) (UniProt P01375); assay: qHTS assay to identify small molecules that stimulate Tumor Necrosis Factor-alpha (TNF-alpha) secretion (AID 651757; active = well fitted curve in the direction sought with a large enough effect in the signal ratio; the % refers to the signal ratio; note: 0% is about no effect)
Procedure, shortened: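 Secreted TNF-alpha from compound-treated THP-1 cells (17 hrs, 37 C) was quantified with a homogeneous time-resolved fluorescence antibody assay.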

[7] = qHTS assay for environmental chemicals that activate the Aryl hydrocarbon Receptor (AhR) signaling pathway (AID 651777); settings: 1A2-DRE human hepatoma cells, luciferase, 24 h; activation: stronger effect = higher value; note: % of control where 0% means no effect; nearly all actives have a fitted effect of over 15% in size
Procedure, shortened: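 Following a 24 hr incubation with test chemicals at 37 C and 5% CO2, 1A2-DRE human hepatoma cells received One-Glo reagent; after 30 min at room temperature, luciferase output reflected CYP1A2 induction via AhR.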

[8] = biological target: Peroxisome proliferator-activated receptor alpha (Homo sapiens) (UniProt Q07869); assay: qHTS assay for small molecule agonists of the peroxisome proliferator-activated receptor alpha (PPARalpha) signaling pathway (AID 651778); settings: PathHunter PPARalpha complementation, chemiluminescence, 6 h; stronger effect = higher value; note: % of control where 0% means no effect
Procedure, shortened: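 Chemiluminescence from complemented enzyme reported PPARalpha activation in cells after 6 hr of compound treatment at 37 C. The detection reagent was incubated for 60 min at room temperature, and compounds were scored as agonists.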

[9] = Cell Proliferation Assay against the TMD8 Cell Line (Caspase readout at 8 hrs) (AID 651713); settings: TMD8 lymphoma cells, caspase activation luminescence; note: potency is the fitted concentration of half-maximal effect
Procedure, shortened: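 Percent activity derived from Caspase-Glo signal, DMSO set to 0% and bortezomib (9.2 uM final) to 100%. TMD8 cells were exposed to compound for 8 h in RPMI with 5% FBS.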

Sequence of Tumor necrosis factor (Homo sapiens) (P01375 whole entry, looked up): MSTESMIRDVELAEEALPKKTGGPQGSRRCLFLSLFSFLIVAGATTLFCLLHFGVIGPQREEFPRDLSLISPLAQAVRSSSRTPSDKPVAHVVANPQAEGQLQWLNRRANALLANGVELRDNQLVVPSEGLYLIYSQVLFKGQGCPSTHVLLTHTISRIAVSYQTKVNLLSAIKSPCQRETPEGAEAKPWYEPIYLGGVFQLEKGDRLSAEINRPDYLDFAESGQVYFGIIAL
Sequence of Peroxisome proliferator-activated receptor alpha (Homo sapiens) (Q07869 whole entry, looked up): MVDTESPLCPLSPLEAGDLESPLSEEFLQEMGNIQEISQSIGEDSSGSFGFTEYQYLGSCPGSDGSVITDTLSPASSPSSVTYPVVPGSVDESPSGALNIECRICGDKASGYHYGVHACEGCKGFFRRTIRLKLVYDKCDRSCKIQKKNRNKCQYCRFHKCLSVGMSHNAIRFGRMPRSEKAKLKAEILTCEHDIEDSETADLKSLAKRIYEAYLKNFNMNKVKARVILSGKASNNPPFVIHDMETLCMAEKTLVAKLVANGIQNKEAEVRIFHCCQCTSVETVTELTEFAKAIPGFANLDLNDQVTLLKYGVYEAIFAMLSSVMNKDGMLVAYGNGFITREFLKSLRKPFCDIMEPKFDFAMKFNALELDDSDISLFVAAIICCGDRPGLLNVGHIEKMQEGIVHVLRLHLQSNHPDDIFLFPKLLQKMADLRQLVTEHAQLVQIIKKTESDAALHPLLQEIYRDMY

OCc1c[nH]c2ccccc12
active: Potency [1] 66.8 µM
inactive: activation [2] -1.58% | activation [3] -1.28% | Potency [4] | Potency [5] | outcome [6] | activation [7] 2.25% | max response [8] -6.59%

COc1cc(C=O)ccc1O
inactive: activation [2] -5.16% and -4.75% | activation [3] -1.8% and -1.55% | activation [7] 2.04% and 0.0367% | max response [8] -1.16% and -2.1%

CC(=O)OC/C=C(C)/C=C/C=C(C)/C=C/C1=C(C)CCCC1(C)C
active: Potency [1] 42.2 µM and 54.5 µM
inactive: activation [2] -8.23% and -2.69% | activation [3] -1.82% and 0.334% | Potency [4] | Potency [5] | outcome [6] | activation [7] -0.036% and -0.475% | max response [8] -6.94% and -1.56%

C[C@@H](O[C@H]1OCCN(Cc2n[nH]c(=O)[nH]2)[C@H]1c1ccc(F)cc1)c1cc(C(F)(F)F)cc(C(F)(F)F)c1
active: Potency [9] 33.2 µM

Nc1c2ccccc2nc2ccccc12
inactive: max response [8] -4.95%
active: Potency [1] 10.6 µM | Potency [2] 11.2 µM | Potency [4] 9.44 µM | Potency [5] 15 µM

C1=CC2C3C=CC(C3)C2C1 (stereo not drawn)
inactive: Potency [1] | activation [2] -1.4% | activation [3] -1.05% | outcome [6] | activation [7] 0.971% | max response [8] -3.12%

Cc1ccc(O)cc1
inactive: activation [2] -3.91% | activation [3] -0.225% | Potency [4] | Potency [5] | outcome [6] | max response [8] -0.0678%
